Screening results deposited in PubChem BioAssay by National Center for Advancing Translational Sciences (NCATS).
AMA1-RON2 inh: qHTS for Inhibitors of AMA1-RON; Towards Development of Antimalarial Drug Lead: Primary Screen; AlphaScreen AMA1-biotinylated RON2 peptide binding; Potency, µM (doses to about 58.2 µM), for inactives: top-dose activity change, negative = inhibition, usual class: inhibitors; hit rate 0.2% among 360,000; AID 720542, 2013;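 further: potency means the concentration at half of the fitted maximal effect; 0% = vehicle wells and -100% = peptide control; nearly all actives have a fitted effect of over 45% in size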
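AMA1 (3D7) with his tag at 25 nM final met compounds first, then biotinylated RON2 peptide at 25 nM; detection used donor plus acceptor beads, 10 µg/mL apiece, read by AlphaScreen after 30 min at room temperature.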
Pf growth 96h: Primary qHTS for delayed death inhibitors of the malarial parasite plastid, 96 hour incubation; hit rate 6.9% among 320,000; Potency, µM (series often up to 28.7 µM), inactives show at the top dose activity change, negative = inhibition, hits mostly inhibitors; P. falciparum luciferase reporter growth, 96 h; further: potency means the concentration at half of the fitted maximal effect; on the % scale 0 is the no-effect control and ±100 the full control effect
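Readout is luminescence from an integrated firefly luciferase in P. falciparum. Red cells, 2% hematocrit and 0.05% parasitemia final, were cultured with compound through two parasite generations (96 hours) at 37 C, 5% CO2.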
HCV inh: qHTS Assay for Inhibitors of Hepatitis C Virus (HCV) | Huh7.5.1 HCVcc-Cre infection, luciferase reporter, 44 h | Potency, µM (top dose mostly 41.8 µM), without a hit: at the highest dose activity change, negative = inhibition, usual class: inhibitors | hit rate 3.4% among 340,000; further: potency means the concentration at half of the fitted maximal effect; on the % scale 0 is the no-effect control and ±100 the full control effect
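Cells (1,000/well) were plated 4 h before compound, then infected with HCVcc-Cre virus (~0.5 moi). After 44 h further culture, infection was read as luciferase luminescence following a 15 min substrate incubation at room temperature.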
Pf growth 48h: Primary qHTS for delayed death inhibitors of the malarial parasite plastid, 48 hour incubation; P. falciparum luciferase growth in erythrocytes, 48 h; hit rate 5.9% among 310,000; AID 504832, 2011; Potency, µM (highest dose often 28.7 µM), for inactives: at the top dose activity change, negative = inhibition, usual class: inhibitors; further: potency means the concentration at half of the fitted maximal effect; on the % scale 0 is the no-effect control and ±100 the full control effect
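A one-generation exposure of luciferase-tagged malaria parasites in RPMI 1640/Albumax erythrocyte culture, 37 C and 5% CO2. Inhibition is inferred from decreased luminescence after adding detection reagent.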
Cycloheximide cs: Cycloheximide Counterscreen for Small Molecule Inhibitors of Shiga Toxin. max response, %. hit rate 12% among 300,000. cell reporter, cycloheximide protein synthesis inhibition counterscreen; in the data active means max response mostly above about 13%, no sharp cut-off; inactive means mostly below about 14%; further: read at 38.3 µM for the half of the compounds with a filed dose; 0% is about no effect
Shiga inhibitor: A qHTS for Small Molecule Inhibitors of Shiga Toxin; inhibition, % at 38.7 µM; Vero cells, Shiga toxin protein synthesis inhibition reporter; hit rate 9.2% among 290,000; in the data active means inhibition mostly above about 28%, no sharp cut-off; inactive means mostly below about 43%; further: 0% is about no effect
The depositor's hits bear a star; i = inactive; ? = inconclusive; . = no result given; [ ] = dose if it differs, or a comment. In the library only some 21% were active in any assay of this set; here they are far more common. Unless noted, the call rests on the fitted dose curve; in most records, active means well fitted curve in the direction sought with a large enough effect; inconclusive means small, poorly fitted or top-dose-only effect, or another doubt; inactive means no such curve, though single readings can be large; an effect the other way counts as inactive or inconclusive.

SMILES	AMA1-RON2 inh	Pf growth 96h	HCV inh	Pf growth 48h	Cycloheximide cs	Shiga inhibitor
Brc1cc2[nH]cnc2c2ccccc12	-5%	.	10µM*	?	5	-10
CCC(c1nnnn1Cc1ccc2c(c1)OCO2)N1CCN(c2ccccc2)CC1 (centres undefined)	?	21%	2%	12µM*	2	-9
C=CCC[C@H](CCCCC)OC(=O)/C=C/[C@@H](O)[C@H](O)C[C@H](O)CC=C	2%	.	.	.	.	.
O=C(Nc1cc(S(=O)(=O)N2CCOCC2)ccc1N1CCOCC1)c1cccc(Cl)c1	-1%	.	.	.	.	.
COc1cc2c(c(OC)c1OC)C(c1ccccc1C)CC(=O)O2 (centres undefined)	-3%	.	-9%	.	-1	i
COc1ccccc1-n1c(SCC(=O)Nc2cc(C)on2)nc2c(c1=O)SCC2	5%	?	-4%	?	3	-3
O=C(COC(=O)C1CCCCC1C(=O)N1CCc2ccccc21)NCc1ccco1 (centres undefined)	-10%	-33%	-7%	12µM*	2	-12
COc1ccccc1NC(=O)CCn1c(=O)c2cccn2c2ccccc21	0%	33%	-29%	-8%	-9	-8
N/C(=N\OC(=O)c1ccc(Cl)cc1Cl)c1ccc(Cl)cc1	10%	-94%	5%	347%	50*	114*
COc1ccc(-c2c(-c3ccccc3OC)oc3ccccc23)cn1	7%	?	?	?	.	.
O=C(Nc1cccc(Cl)c1)c1ccc(F)c(S(=O)(=O)NCc2ccc3c(c2)OCO3)c1	12%	?	-26%	-7%	21*	-1
CCC(=O)NC(c1ccc(OC)c(OC)c1)c1cc(Cl)c2cccnc2c1O (centres undefined)	5%	54%	?	1µM*	7	2
Cc1cccc(C)c1NC(=O)C1(C)CSCC(=O)N1CCc1c[nH]c2ccccc12 (centres undefined)	-17%	.	.	.	.	.
Nc1nc(-c2ccc([N+](=O)[O-])cc2)cc(=O)[nH]1	?	.	5%	.	.	.
O=C(N/N=C/c1ccc(Cl)cc1)c1ccc2nc[nH]c2c1	7%	.	.	.	.	.
Cc1[nH]c2ccc(C(=O)NC3CCC(C)CC3)cc2c1C (centres undefined)	12%	?	-3%	12%	26*	58*
CCc1noc2c1/C(=N\O)CC(c1ccccc1)C2 (centres undefined)	5%	85%	-17%	8.3µM*	18	32
Cc1ccc(NC(=O)c2sc(Cl)nc2C)c(C)c1	17%	4%	-1%	-5%	12	1
Oc1ccc2ccccc2c1CN1CCN(c2ccccc2)CC1	-10%	?	10%	8.3µM*	-6	11
COc1ccc(CCN2C(=O)c3[nH]nc(-c4ccccc4O)c3C2c2cccc(Cl)c2)cc1 (centres undefined)	102%	1.9µM*	?	3.3µM*	-3	-2
CCCn1c(=O)n(C)c(=O)c2c(SC(C)C(=O)NCC3CCCO3)nc(CC(C)C)nc21 (centres undefined)	0%	?	?	?	.	.
Cc1ccc(OCC(=O)NC(=S)Nc2ccc(Br)cn2)cc1C	29%	-9%	12%	11%	-3	-16
CN(C)CCCN(C(=O)COc1ccccc1)c1nc2cc3c(cc2s1)OCCO3	-1%	?	9%	54%	24*	18
COc1ccc(CNCC(O)COc2ccc(C)cc2[N+](=O)[O-])cc1 (centres undefined)	9%	3%	-4%	?	35*	69*
C=CCOc1ccccc1CN1CCCCCC1	3%	?	2%	4%	-2	11
SMILES	AMA1-RON2 inh	Pf growth 96h	HCV inh	Pf growth 48h	Cycloheximide cs	Shiga inhibitor
O=C(COC(=O)c1cccc(Br)c1)NCC1CCCO1 (centres undefined)	0%	.	?	.	.	.
COc1ccc(NC(=S)Nc2cccc(C)n2)cc1	27%	?	?	4.7µM*	19*	62
CCN(C(=O)/C=C/c1ccc(OC)cc1)C1CCS(=O)(=O)C1 (centres undefined)	8%	?	9%	-78%	.	.
CC(=O)Oc1ccc(Cl)cc1/C=C/c1cc(OC(C)=O)c2ccccc2n1	.	?	-9%	1.7µM*	20*	34*
Clc1nc(CN2CCCCC2)nc2sc3c(c12)CCC3	-2%	?	?	-16%	3	35
O=C(Nc1cccc(C(=O)N2CCOCC2)c1)NC1CCCCC1	-10%	17%	10%	-7%	-6	28
CC(=O)Cn1cnc2c(cnn2-c2ccc(C)c(C)c2)c1=O	-10%	-15%	9%	-17%[0.00184 µM]	54*	91*
O=C1Cc2cc(NS(=O)(=O)c3ccc([N+](=O)[O-])cc3)cc3c2N1CCC3	0%	10%	0%[8.37 µM]	-8%	.	.
CC(=O)Oc1ccc(C(=O)[C@H]2[C@H]3C(=O)N(c4ccc(C)cc4)C(=O)[C@H]3[C@@H]3C=CC=NN32)cc1	7%	94%	17%	55%	24*	46*
CCCCC(=O)N(C)c1c(CC)nc2c(OCC(=O)c3ccc(F)cc3)cccn12	0%	.	.	.	.	.
Clc1ccc(-c2csc3ncnc(Cl)c23)cc1	-2%	?	-1%	?	-5	-7
CCCCN(CC)Cc1ccc(CNC(=O)Nc2ccc(F)cc2)o1	2%	?	11µM*	.	-6	-16
COc1ccc(CN(C2CCCC2)S(=O)(=O)c2ccc(-n3cnnn3)cc2)cc1OC	212%	?	?	?	-2	-11
O=c1c(Oc2ccccc2Br)c(C(F)(F)F)oc2c(CN3CCCC3)c(O)ccc12	?	2.1µM*	14%	10µM*	-4	16
COc1cccc(C(=O)N/N=C(\CC(C)C)c2ccccc2)c1	31%	-17%	-3%	4%	22*	55*
Cc1cccc(-c2nc(C#N)c(N3CCCCC3)o2)c1	-30%	72%	-26%	98%	27*	37*
CCn1c(O)c(N=NC(=S)NCC2CCCO2)c2ccccc21 (centres undefined)	38%	?	?	-29%	1	-9
COc1ccc(N2CCN(CC(=O)c3ccccc3)CC2)cc1	-4%	-16%	5%	-7%	5	37
O=C(COc1cccnc1[N+](=O)[O-])Nc1ccc2c(c1)CCC2	-11%	7%	-16%	?	20*	11
O=C(Cn1nnc(-c2cccs2)n1)NNC(=O)c1ccccc1Cl	72%	18%	8%	34%	6	-13
O=C(C[n+]1ccc(C(=O)N/N=C/c2ccc(O)cc2)cc1)c1ccccc1	69%	-2%	14%	.	10	-5
